What all share (test): DAPPL (digital affinity profiling via proximity ligation, sequencing); 10 mM Tris-HCl pH 7.5, 50 mM NaCl, 1 mM DTT, 4% glycerol, room temperature, 30 min; GST-TFs on glutathione beads, 16-mer random dsDNA library, 0.1% formaldehyde crosslink after washing; high values mean tight binding
In assay [1] the target is T1, FLI1 (Homo sapiens, UniProt Q01543 1-452).
T1 sequence: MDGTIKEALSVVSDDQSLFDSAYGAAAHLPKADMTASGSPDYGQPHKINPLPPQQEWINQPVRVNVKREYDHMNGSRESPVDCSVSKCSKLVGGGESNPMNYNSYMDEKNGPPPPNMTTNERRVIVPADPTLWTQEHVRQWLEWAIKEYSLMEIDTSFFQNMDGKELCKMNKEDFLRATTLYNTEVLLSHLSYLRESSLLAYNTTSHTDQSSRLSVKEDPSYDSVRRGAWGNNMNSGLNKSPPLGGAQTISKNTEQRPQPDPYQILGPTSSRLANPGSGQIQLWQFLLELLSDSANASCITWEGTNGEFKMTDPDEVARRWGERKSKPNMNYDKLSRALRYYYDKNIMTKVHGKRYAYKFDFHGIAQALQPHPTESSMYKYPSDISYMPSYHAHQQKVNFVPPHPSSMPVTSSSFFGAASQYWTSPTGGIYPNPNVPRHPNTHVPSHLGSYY
Conditions: protein: recombinant; tags: N-terminal GST; dsDNA, one strand shown. A digest of the protocol: (§1)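 Yeast served to express human transcription factors as GST fusions, which were then captured on glutathione beads and labelled with DNA barcodes. Pooled with a tag-only sample, they were incubated with 200 nmole of a 16-mer random double-stranded DNA library for 30 min at room temperature in Tris/NaCl/DTT/glycerol buffer, washed, crosslinked with 0.1% formaldehyde, ligated by proximity, amplified by PCR and sequenced. Dividing each hexamer's read frequency for a factor by its frequency for the tag-only sample gives the binding signal.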

Assay [2] deals with T2, ELK1 (Homo sapiens, UniProt P19419 1-428).
T2 sequence: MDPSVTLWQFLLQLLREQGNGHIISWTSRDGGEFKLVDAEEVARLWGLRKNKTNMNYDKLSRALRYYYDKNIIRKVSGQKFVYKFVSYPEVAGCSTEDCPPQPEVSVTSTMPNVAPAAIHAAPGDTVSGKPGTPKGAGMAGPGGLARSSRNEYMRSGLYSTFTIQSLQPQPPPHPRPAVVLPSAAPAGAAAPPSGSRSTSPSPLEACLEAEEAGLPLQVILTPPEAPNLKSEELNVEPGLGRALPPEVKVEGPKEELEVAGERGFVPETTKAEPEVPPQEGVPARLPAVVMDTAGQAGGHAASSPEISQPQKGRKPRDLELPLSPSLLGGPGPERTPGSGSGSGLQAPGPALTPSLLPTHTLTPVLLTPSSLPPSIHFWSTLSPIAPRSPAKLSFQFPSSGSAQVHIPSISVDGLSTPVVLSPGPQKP
Conditions: protein: recombinant; tags: N-terminal GST; dsDNA, one strand shown. In outline: as §1

Assay [3] addresses T3, GABPA (Homo sapiens, UniProt Q06546 1-454).
T3 sequence: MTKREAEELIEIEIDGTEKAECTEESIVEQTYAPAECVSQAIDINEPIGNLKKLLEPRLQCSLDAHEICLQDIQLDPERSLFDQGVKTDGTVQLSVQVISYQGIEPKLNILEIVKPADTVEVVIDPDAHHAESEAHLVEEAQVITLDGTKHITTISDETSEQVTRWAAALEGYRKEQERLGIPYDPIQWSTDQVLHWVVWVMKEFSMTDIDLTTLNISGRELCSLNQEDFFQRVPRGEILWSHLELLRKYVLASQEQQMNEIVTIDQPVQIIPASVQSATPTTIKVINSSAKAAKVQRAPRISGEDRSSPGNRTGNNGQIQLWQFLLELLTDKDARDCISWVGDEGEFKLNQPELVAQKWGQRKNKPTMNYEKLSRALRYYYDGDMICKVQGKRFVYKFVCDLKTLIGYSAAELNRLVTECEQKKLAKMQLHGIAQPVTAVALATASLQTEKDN
To be noted: protein: recombinant; tags: N-terminal GST; dsDNA, one strand shown. A digest of the protocol:
as §1

Assay [4] concerns the target T4, ERG (Homo sapiens, UniProt P11308 1-479).
T4 sequence: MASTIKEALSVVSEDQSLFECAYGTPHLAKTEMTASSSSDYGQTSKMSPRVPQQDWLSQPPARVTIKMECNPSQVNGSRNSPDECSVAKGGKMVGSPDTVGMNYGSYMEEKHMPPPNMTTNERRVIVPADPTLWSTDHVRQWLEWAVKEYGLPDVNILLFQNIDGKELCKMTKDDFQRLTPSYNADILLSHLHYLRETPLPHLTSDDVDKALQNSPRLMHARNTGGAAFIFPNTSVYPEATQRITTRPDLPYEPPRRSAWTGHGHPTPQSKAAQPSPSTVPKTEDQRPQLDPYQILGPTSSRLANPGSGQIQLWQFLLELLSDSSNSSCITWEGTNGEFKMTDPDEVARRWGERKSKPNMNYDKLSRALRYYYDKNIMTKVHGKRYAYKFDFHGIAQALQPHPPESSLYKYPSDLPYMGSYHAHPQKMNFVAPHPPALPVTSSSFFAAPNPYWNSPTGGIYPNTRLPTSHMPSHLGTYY
To be noted: protein: recombinant; tags: N-terminal GST; dsDNA, one strand shown. A digest of the protocol: as §1

For assay [5], the target named is ELF1 (Homo sapiens, UniProt P32519 1-619). Conditions: protein: recombinant; tags: N-terminal GST; dsDNA, one strand shown. In outline:
as §1

The target of assay [6] is T5, EHF (Homo sapiens, UniProt Q9NZC4 1-300).
T5 sequence: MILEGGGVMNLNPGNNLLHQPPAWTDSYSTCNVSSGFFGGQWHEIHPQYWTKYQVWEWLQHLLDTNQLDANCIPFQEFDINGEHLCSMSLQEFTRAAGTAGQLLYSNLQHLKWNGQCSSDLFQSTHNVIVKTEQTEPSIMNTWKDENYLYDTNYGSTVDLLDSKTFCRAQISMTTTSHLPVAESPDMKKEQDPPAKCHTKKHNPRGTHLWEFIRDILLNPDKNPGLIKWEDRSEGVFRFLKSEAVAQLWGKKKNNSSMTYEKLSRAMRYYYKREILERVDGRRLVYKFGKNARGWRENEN
To be noted: protein: recombinant; tags: N-terminal GST; dsDNA, one strand shown. A digest of the protocol:
as §1

Assay [7] addresses SPI1 (Homo sapiens, UniProt P17947 1-270). To be noted: protein: recombinant; tags: N-terminal GST; dsDNA, one strand shown. A digest of the protocol:
as §1

For assay [8], the target named is SPIB (Homo sapiens, UniProt Q01892 1-262). Conditions: protein: recombinant; tags: N-terminal GST; dsDNA, one strand shown. A digest of the protocol: as §1
Assay [9] has as its target T6, ELK3 (Homo sapiens, UniProt P41970 1-407).
T6 sequence: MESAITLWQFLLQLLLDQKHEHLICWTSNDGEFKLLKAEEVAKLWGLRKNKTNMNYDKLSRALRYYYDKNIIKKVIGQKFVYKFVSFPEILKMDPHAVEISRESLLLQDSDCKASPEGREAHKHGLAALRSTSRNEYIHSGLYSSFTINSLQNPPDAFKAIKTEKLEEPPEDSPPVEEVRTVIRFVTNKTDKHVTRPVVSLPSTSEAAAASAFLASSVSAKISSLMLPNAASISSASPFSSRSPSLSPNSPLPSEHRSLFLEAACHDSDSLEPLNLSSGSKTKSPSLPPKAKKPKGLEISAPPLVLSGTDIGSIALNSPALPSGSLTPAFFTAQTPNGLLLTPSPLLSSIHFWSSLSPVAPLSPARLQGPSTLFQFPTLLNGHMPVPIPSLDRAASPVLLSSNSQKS
Conditions: protein: recombinant; tags: N-terminal GST; dsDNA, one strand shown. A digest of the protocol:
as §1

Assay [10] deals with T7, FEV (Homo sapiens, UniProt Q99581 1-238).
T7 sequence: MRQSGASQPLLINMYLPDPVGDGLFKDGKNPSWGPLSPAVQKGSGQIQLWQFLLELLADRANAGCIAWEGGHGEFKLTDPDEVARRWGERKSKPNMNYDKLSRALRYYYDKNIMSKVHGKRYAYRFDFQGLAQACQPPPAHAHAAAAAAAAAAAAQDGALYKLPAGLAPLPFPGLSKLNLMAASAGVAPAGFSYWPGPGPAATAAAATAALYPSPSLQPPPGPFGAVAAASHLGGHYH
Conditions: protein: recombinant; tags: N-terminal GST; dsDNA, one strand shown. In outline: as §1

The target of assay [11] is ETV5 (Homo sapiens, UniProt P41161 1-510). Conditions: protein: recombinant; tags: N-terminal GST; dsDNA, one strand shown. In outline: as §1
Assay [12] deals with HSF1 (Homo sapiens, UniProt Q00613 1-529). Conditions: protein: recombinant; tags: N-terminal GST; chain copies: 3; dsDNA, one strand shown. In outline: as §1
Assay [13] concerns the target T8, SPIC (Homo sapiens, UniProt Q8N5J4 1-248).
T8 sequence: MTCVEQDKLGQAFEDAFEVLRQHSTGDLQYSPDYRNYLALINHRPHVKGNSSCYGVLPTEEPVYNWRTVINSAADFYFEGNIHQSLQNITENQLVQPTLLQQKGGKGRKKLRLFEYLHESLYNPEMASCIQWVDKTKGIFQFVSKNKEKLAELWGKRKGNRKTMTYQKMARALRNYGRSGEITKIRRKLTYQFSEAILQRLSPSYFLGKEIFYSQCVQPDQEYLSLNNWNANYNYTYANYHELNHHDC
Conditions: protein: recombinant; tags: N-terminal GST; dsDNA, one strand shown. A digest of the protocol:
as §1

Assay [14] concerns the target ELF4 (Homo sapiens, UniProt Q99607 1-663). Conditions: protein: recombinant; tags: N-terminal GST; dsDNA, one strand shown. In outline: as §1
The target in assay [15] is T9, ELK4 (Homo sapiens, UniProt P28324-2 1-405).
T9 sequence: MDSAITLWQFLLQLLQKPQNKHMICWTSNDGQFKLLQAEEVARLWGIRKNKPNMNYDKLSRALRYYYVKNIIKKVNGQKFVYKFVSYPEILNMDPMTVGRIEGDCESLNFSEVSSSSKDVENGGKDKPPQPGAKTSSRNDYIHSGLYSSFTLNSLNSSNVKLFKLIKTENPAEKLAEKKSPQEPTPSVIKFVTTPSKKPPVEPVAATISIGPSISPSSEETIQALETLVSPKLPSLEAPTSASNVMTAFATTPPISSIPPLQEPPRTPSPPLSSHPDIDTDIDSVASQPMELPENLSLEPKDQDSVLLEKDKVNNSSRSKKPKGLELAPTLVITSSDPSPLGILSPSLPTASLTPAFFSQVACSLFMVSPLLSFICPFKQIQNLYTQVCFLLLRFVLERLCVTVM
To be noted: protein: recombinant; tags: N-terminal GST; dsDNA, one strand shown. In outline:
as §1

Assay [16] addresses T10, ETV2 (Homo sapiens, UniProt O00321 1-342).
T10 sequence: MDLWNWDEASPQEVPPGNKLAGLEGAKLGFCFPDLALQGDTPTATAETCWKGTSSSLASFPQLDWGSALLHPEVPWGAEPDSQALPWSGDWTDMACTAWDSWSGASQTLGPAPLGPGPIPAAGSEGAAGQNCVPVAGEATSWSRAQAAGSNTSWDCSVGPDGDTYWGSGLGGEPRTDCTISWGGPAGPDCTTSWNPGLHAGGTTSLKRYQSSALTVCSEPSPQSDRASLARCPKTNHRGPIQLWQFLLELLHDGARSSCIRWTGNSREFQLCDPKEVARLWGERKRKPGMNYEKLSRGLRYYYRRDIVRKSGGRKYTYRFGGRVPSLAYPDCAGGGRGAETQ
Conditions: protein: recombinant; tags: N-terminal GST; dsDNA, one strand shown. A digest of the protocol: as §1

The target of assay [17] is T11, ELF3 (Homo sapiens, UniProt P78545 1-371).
T11 sequence: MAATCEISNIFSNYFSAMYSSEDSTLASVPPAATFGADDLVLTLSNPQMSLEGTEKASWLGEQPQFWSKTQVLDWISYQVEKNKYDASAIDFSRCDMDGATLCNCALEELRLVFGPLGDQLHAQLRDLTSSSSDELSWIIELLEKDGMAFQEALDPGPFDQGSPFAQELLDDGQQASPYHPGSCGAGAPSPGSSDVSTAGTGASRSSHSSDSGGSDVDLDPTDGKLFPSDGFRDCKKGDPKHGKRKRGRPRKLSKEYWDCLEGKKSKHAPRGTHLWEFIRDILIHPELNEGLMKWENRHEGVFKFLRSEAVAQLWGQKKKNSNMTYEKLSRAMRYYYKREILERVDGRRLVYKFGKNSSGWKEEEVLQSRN
To be noted: protein: recombinant; tags: N-terminal GST; dsDNA, one strand shown. In outline: as §1

Assay [18] has as its target CRX (Homo sapiens, UniProt O43186 1-299). To be noted: protein: recombinant; tags: N-terminal GST; dsDNA, one strand shown. In outline:
as §1

Assay [19] concerns the target ETV1 (Homo sapiens, UniProt P50549 1-477). Conditions: protein: recombinant; tags: N-terminal GST; dsDNA, one strand shown. A digest of the protocol: as §1

Sequence of ELF4 (Q99607 whole entry): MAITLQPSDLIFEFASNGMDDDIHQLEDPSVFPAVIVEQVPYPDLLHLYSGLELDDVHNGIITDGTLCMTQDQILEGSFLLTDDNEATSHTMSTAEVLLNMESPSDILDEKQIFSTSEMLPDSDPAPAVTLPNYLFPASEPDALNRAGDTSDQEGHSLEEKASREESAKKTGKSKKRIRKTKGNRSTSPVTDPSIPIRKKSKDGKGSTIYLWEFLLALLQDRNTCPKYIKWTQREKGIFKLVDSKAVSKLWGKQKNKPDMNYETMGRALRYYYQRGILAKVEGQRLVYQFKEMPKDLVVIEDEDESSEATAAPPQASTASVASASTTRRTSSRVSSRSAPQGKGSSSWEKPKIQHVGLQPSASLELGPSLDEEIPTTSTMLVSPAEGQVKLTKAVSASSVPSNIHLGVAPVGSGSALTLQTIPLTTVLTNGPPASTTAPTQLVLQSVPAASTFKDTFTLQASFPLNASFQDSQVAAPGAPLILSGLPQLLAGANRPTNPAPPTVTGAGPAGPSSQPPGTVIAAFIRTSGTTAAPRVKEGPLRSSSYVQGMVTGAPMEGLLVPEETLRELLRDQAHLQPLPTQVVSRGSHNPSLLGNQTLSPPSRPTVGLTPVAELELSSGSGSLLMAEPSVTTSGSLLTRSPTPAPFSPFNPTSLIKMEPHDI
Sequence of SPIB (Q01892 whole entry): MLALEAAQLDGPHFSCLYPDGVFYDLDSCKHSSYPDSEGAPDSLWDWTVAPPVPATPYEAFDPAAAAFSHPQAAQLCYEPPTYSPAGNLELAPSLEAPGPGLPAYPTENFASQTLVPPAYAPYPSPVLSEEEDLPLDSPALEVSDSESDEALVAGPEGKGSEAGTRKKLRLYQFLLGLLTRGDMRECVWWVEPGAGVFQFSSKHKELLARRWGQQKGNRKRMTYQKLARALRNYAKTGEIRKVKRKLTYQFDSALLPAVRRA
Sequence of ELF1 (P32519 whole entry): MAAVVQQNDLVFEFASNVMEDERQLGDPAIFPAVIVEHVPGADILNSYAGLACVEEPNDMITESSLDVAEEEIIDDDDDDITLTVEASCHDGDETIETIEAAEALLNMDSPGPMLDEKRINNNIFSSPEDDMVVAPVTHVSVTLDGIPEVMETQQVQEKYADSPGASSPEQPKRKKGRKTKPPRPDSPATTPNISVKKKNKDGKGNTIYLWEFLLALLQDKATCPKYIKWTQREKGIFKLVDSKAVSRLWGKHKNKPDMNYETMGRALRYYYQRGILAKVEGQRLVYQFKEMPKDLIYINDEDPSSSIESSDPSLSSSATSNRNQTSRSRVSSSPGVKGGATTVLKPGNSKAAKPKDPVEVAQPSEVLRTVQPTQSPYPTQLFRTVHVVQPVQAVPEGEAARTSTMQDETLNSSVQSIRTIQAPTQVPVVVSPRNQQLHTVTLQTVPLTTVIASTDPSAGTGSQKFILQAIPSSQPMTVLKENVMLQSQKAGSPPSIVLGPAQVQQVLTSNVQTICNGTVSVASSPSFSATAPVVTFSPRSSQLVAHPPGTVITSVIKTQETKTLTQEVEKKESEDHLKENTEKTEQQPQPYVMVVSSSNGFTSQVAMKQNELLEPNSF
Sequence of ETV1 (P50549 whole entry): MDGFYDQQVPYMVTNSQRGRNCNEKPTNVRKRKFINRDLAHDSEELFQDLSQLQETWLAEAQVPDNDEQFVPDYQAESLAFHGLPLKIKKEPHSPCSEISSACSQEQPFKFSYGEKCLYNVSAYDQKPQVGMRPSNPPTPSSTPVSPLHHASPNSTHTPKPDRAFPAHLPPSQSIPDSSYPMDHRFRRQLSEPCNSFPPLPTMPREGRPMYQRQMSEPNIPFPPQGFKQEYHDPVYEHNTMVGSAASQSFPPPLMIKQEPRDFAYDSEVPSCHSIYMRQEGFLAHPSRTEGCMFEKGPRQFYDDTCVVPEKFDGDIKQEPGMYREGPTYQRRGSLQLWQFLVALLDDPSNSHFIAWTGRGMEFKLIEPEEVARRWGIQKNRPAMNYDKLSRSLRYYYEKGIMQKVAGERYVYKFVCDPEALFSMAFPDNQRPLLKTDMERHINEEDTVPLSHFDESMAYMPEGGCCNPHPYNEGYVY
Sequence of HSF1 (Q00613 whole entry): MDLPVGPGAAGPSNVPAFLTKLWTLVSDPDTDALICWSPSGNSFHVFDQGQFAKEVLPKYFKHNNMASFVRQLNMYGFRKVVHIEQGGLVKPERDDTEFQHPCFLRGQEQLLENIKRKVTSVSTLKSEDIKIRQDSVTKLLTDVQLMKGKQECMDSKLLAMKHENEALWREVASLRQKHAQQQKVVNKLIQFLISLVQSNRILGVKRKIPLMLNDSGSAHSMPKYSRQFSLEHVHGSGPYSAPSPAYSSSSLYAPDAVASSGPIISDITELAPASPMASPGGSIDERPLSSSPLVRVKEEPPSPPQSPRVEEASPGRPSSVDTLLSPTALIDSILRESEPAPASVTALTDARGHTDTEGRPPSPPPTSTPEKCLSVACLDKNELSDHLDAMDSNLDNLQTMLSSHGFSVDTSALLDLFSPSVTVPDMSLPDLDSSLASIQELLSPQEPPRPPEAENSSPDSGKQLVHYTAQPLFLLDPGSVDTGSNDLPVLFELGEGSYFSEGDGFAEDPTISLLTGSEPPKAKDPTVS
Sequence of ETV5 (P41161 whole entry): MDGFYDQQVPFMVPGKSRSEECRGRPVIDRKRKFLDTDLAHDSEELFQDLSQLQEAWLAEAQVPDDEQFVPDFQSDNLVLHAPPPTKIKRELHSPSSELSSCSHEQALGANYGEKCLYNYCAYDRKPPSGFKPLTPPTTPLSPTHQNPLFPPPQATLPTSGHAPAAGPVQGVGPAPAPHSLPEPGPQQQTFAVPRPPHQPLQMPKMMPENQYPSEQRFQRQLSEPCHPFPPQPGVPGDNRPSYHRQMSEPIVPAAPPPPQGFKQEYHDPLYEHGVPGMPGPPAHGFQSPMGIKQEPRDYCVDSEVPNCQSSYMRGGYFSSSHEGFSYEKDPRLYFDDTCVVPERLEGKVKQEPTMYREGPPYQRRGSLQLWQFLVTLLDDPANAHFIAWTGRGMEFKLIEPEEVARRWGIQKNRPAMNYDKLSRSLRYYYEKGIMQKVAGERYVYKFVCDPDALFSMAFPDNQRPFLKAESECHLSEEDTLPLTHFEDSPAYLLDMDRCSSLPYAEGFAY
Sequence of CRX (O43186 whole entry): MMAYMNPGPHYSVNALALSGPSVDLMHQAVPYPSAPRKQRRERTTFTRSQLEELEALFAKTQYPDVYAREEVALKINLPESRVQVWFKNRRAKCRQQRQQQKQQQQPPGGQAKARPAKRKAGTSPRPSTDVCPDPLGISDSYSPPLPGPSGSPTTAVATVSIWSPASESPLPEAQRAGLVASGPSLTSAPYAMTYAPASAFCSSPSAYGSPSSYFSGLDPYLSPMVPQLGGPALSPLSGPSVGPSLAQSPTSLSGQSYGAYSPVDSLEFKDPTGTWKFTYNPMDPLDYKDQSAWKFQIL

On to ATGGAA, for which the binding signal is 1.17 fold enrichment (6-mer frequency, TF over GST control) in assay [1]; 1.11 fold enrichment (6-mer frequency, TF over GST control) in assay [2]; 1.18 fold enrichment (6-mer frequency, TF over GST control) in [3]; 1.26 fold enrichment (6-mer frequency, TF over GST control) in [4]; 1.16 fold enrichment (6-mer frequency, TF over GST control) in [5]; 1.2 fold enrichment (6-mer frequency, TF over GST control) in assay [6]. Also, the binding signal in [7] is 1.18 fold enrichment (6-mer frequency, TF over GST control); in assay [8] it was 1.19 fold enrichment (6-mer frequency, TF over GST control); in [9], 1.11 fold enrichment (6-mer frequency, TF over GST control); in assay [10], 1.16 fold enrichment (6-mer frequency, TF over GST control); in assay [11] it was 1.16 fold enrichment (6-mer frequency, TF over GST control); in assay [12] it was 1.86 fold enrichment (6-mer frequency, TF over GST control). For the same sequence, the binding signal in assay [13] was 1.22 fold enrichment (6-mer frequency, TF over GST control); in assay [14], 1.19 fold enrichment (6-mer frequency, TF over GST control); in [15], 1.13 fold enrichment (6-mer frequency, TF over GST control); in assay [16], 1.26 fold enrichment (6-mer frequency, TF over GST control); in assay [17], 1.16 fold enrichment (6-mer frequency, TF over GST control); in assay [18], 1.22 fold enrichment (6-mer frequency, TF over GST control). Moreover, the binding signal in assay [19] is 1.24 fold enrichment (6-mer frequency, TF over GST control).

The values are drawn from paper PMC7862700, “An all-to-all approach to the identification of sequence-specific readers for epigenetic DNA modifications on cytosine”.
